Assay in all cases: Primary qHTS to identify gynecologic anti-cancer compounds using libraries of approved drugs and bioactive compounds (AID 1345084); further: nearly all actives have a fitted effect of over 55% in size
One test has as its system C33A. Particulars: Gynecologic cancer cell panel viability, ATPlite luminescence, 48 h; series mostly up to 57.5 µM. The procedure, abridged: (§1)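 Five-point cytotoxicity, 48 h drug exposure at 37 C, 5% CO2, on cells seeded 16 h beforehand. ATP content read by ATPlite luminescence.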
In general terms: In ATP-based viability assays light output follows the ATP content of the culture.

The test system of another test is CAOV3. Particulars: Gynecologic cancer cell panel viability, ATPlite luminescence, 48 h; series mostly up to 57.5 µM. The procedure, abridged: as §1
The test system of a further test is CASKI. The following applies: Gynecologic cancer cell panel viability, ATPlite luminescence, 48 h; series mostly up to 57.5 µM. An outline of the steps: as §1
The next test deals with Es-2. The following applies: Gynecologic cancer cell panel viability, ATPlite luminescence, 48 h; series mostly up to 57.5 µM. An outline of the steps: as §1
A further test relates to HeLa. The following applies: Gynecologic cancer cell panel viability, ATPlite luminescence, 48 h; series mostly up to 57.5 µM. The procedure, abridged:
as §1

For another test, the system named is Hek293T. The following applies: Gynecologic cancer cell panel viability, ATPlite luminescence, 48 h, control line for the selectivity index; series mostly up to 57.5 µM. The procedure, abridged: as §1
In another test the test system is JEG-3. Particulars: Gynecologic cancer cell panel viability, ATPlite luminescence, 48 h; series mostly up to 57.5 µM. An outline of the steps: as §1
A further test concerns OV90. Particulars: Gynecologic cancer cell panel viability, ATPlite luminescence, 48 h; series mostly up to 57.5 µM. The procedure, abridged: as §1
The test system of a further test is SKOV3. The following applies: Gynecologic cancer cell panel viability, ATPlite luminescence, 48 h; series mostly up to 57.5 µM. An outline of the steps: as §1
The next test has as its system Tov-21-G. The following applies: Gynecologic cancer cell panel viability, ATPlite luminescence, 48 h; series mostly up to 57.5 µM. An outline of the steps: as §1
The test system of a further test is Tov112D. The following applies: Gynecologic cancer cell panel viability, ATPlite luminescence, 48 h; series mostly up to 57.5 µM. The procedure, abridged: as §1
For another test, the system named is PA-1. Particulars: Gynecologic cancer cell panel viability, ATPlite luminescence, 48 h; series mostly up to 57.5 µM. An outline of the steps: as §1

Results filed as inconclusive are left out. Values without a mark were called inactive. Activity calls are given as the source filed them. The call rests on the fitted dose curve; in most records, active means well fitted cell-killing curve with a large enough effect; inconclusive means small, poorly fitted or top-dose-only effect, or effect the other way; inactive means flat fitted curve, though single readings scatter.
Potency means the concentration at half of the fitted maximal effect.

`COC(=O)C1=CO[C@@H](O[C@@H]2O[C@H](CO)[C@@H](O)[C@H](O)[C@H]2O)[C@H]2[C@@H]1C=C[C@]21C=C([C@H](C)OC(=O)/C=C/c2ccc(O[C@@H]3O[C@H](CO)[C@@H](O)[C@H](O)[C@H]3O)cc2)C(=O)O1`: the Potency result with C33A, in the test with CAOV3, with Es-2, with HeLa, with Hek293T and in the test on JEG-3 was “inactive” throughout. Besides, the Potency result in the test on OV90, in the test with SKOV3, in the test with Tov-21-G and in the test with Tov112D was “inactive” throughout. In addition, the result in the test on CASKI was inactive.

For the compound `C=C1C2(C)CC3C4(C)OC(C5OC56C4=CC(=O)OC6(C)C)C3(C)C13C(=O)OC(C)C3(O)C2=O` (stereo not given), the Potency entry in the test with C33A, with CAOV3, with Es-2, in the test on HeLa, in the test with Hek293T and in the test on JEG-3 was “inactive” in each case. The Potency result in the test with OV90, in the test on SKOV3, in the test with Tov-21-G and in the test with Tov112D was “inactive” each time. Moreover, in the test with CASKI, the compound was called inactive.

For the compound `O=C(/C=C/C=C/c1ccc2c(c1)OCO2)N1CCCCC1`, the Potency entry in the test on C33A, in the test with CAOV3, in the test on HeLa, in the test on Hek293T, with JEG-3 and with Tov112D was “inactive” in each case. Also, the compound was classed as inactive in the test on CASKI.

Consider `O=[N+]([O-])c1cc(Cl)ccc1S(=O)(=O)N1CCN(Cc2ccccc2)CC1`, for which the Potency result in the test on C33A, in the test on CAOV3, with Es-2, in the test on HeLa, in the test on JEG-3 and in the test on OV90 was “inactive” in each case. For the same compound, the Potency result in the test on PA-1, with Tov-21-G and in the test on Tov112D was “inactive” each time. In addition, the outcome in the test on CASKI was inactive.

As to `CC1CC(=O)C2C(O)(C1)CC(O)C13OC1c1c(O)cccc1C(=O)C23O` (stereo not given), the Potency entry in the test with C33A, with CAOV3, in the test on Es-2, in the test with HeLa, in the test on JEG-3 and with OV90 was “inactive” throughout. Moreover, the Potency entry in the test on PA-1, in the test on SKOV3, with Tov-21-G and in the test on Tov112D was “inactive” each time. Besides, the call in the test with CASKI was inactive.

As to `C/C1=C\CC[C@]2(C)O[C@H]2C(=O)c2c(C)coc2C1`, the Potency was 7.94 µM (active) in the test on C33A; 15.8 µM (active) in the test with CAOV3; 11.2 µM (active) in the test with Es-2; 7.94 µM (active) in the test on HeLa; 10 µM (active) with Hek293T; 10 µM (active) in the test on PA-1. For the same compound, the Potency in the test with SKOV3 is 7.94 µM (active); with Tov-21-G it was 8.91 µM (active); with Tov112D, 4.47 µM (active). Besides, the result in the test with CASKI was inactive. For the same compound, the Potency entry with OV90 was “inactive”.

For `NC(=O)[C@@H]1CC[C@H](c2ccc(OCc3ccccc3F)cc2)N1`, the Potency result in the test with C33A, with CAOV3, in the test with Es-2, with HeLa, in the test on Hek293T and in the test on JEG-3 was “inactive” each time. For the same compound, the Potency entry in the test with PA-1 and in the test with Tov112D was “inactive” in each case. In addition, the outcome in the test with CASKI was inactive.

As for `CCOc1ccc(-c2nn3ncccc3c2-c2ccc(S(C)(=O)=O)cc2)cc1`, the Potency result in the test with C33A, in the test with CAOV3, with Es-2, in the test on HeLa, in the test on Hek293T and in the test on OV90 was “inactive” each time. Besides, the Potency entry in the test on PA-1, with SKOV3, in the test on Tov-21-G and with Tov112D was “inactive” in each case. The outcome in the test with CASKI was inactive.

In the case of `CC(=O)OCC1=CCC2C(C)(C)CCCC2(C)C12CCC(C)(CC(=O)O)O2` (stereo not given), the Potency result with C33A, in the test with CAOV3, with Es-2, in the test with HeLa, with Hek293T and in the test with OV90 was “inactive” in each case. The Potency entry in the test with PA-1, in the test with SKOV3, in the test with Tov-21-G and with Tov112D was “inactive” each time. Also, in the test on CASKI, the outcome was inactive.

`O=C(O)CC1(O)C(=O)Nc2ccccc21` (stereo not given): the Potency result with C33A, in the test on CAOV3, in the test on Es-2, with Hek293T, with JEG-3 and in the test with OV90 was “inactive” each time. Besides, the Potency entry with PA-1, with SKOV3, in the test on Tov-21-G and with Tov112D was “inactive” each time. Further, the compound was called inactive in the test on CASKI.

As to `Cc1ccccc1-n1nc(-c2c(-c3ccc(F)cc3)nn3c2NC[C@@H](CO)C3)ccc1=O`, the Potency entry in the test on C33A, with CAOV3, in the test on Es-2, with Hek293T, with JEG-3 and with OV90 was “inactive” each time. Besides, the Potency entry in the test with PA-1, in the test on SKOV3, with Tov-21-G and in the test with Tov112D was “inactive” in each case. Also, in the test on CASKI, the compound was classed as inactive.

Turning to `COC(=O)C1=COC(O[C@@H]2O[C@H](COC(=O)/C=C/c3ccc(O)cc3)[C@@H](O)[C@H](O)[C@H]2O)C2C(CO)=CCC12` (stereo not given in full), the Potency result with C33A, in the test with CAOV3, in the test on Es-2, in the test on HeLa, with JEG-3 and in the test with OV90 was “inactive” each time. Also, the Potency result in the test on PA-1, with SKOV3, in the test with Tov-21-G and with Tov112D was “inactive” in each case. For the same compound, the call in the test with CASKI was inactive.

With `CC(O)C1NC(=O)C2CCCN2C1=O` (stereo not given), the Potency result in the test on C33A, in the test with CAOV3, with Es-2, with HeLa, in the test on JEG-3 and in the test with OV90 was “inactive” in each case. For the same compound, the Potency entry with PA-1, in the test on Tov-21-G and with Tov112D was “inactive” throughout. The call in the test on CASKI was inactive.

On to `O=c1[nH]ccc2nc(-c3ccc(CN4CCC(c5nc(-c6ccccn6)n[nH]5)CC4)cc3)c(-c3ccccc3)cc12`, for which the Potency entry in the test with C33A, with CAOV3, in the test on Es-2, in the test with HeLa, in the test with JEG-3 and in the test with OV90 was “inactive” throughout. The Potency entry in the test with PA-1, in the test on Tov-21-G and with Tov112D was “inactive” in each case. Besides, in the test with CASKI, the call was inactive.

The values above are taken from PubChem BioAssay (NCATS).
